# Reference: PubChem BioAssay (NCI)
# Compounds without any hit were thinned out: in the full panel of roughly 79,000, 15% have a hit. Unmarked numbers belong to inactive results. Active and inactive are the calls of the source. Rule as the data show it: active = growth inhibition above about 70%; inactive = the rest.
# How the values were obtained:
# [1] = NCI Yeast Anticancer Drug Screen. Data for the rad52 strain (AID 147);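 also: 0% = growth of vehicle-treated control cultures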; settings: S. cerevisiae rad52 mutant growth inhibition, stronger effect = higher value
# Method in brief: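 Genetically altered yeast (DNA damage repair defect) treated with compound; inhibition calculated relative to vehicle.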
# [2] = NCI Yeast Anticancer Drug Screen. Data for the wt1 strain (AID 149);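 also: 0% = growth of vehicle-treated wt1 cultures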; settings: S. cerevisiae wt1 strain (SPY 50644) growth inhibition, stronger effect = higher value
# Method in brief: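 wt1 yeast, compound-treated; % growth inhibition vs vehicle control.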
# [3] = NCI Yeast Anticancer Drug Screen. Data for the rad50EPP+ strain (AID 151);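 also: 0% = growth of vehicle-treated control cultures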; settings: S. cerevisiae rad50 mutant strain, stronger effect = higher value
# Method in brief: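 Strain rad50EPP+; compound exposure; % growth inhibition vs vehicle.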
# [4] = NCI Yeast Anticancer Drug Screen. Data for the mgt1 strain (AID 153); settings: S. cerevisiae mgt1 mutant growth inhibition, stronger effect = higher value
# Method in brief: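 Read-out: yeast growth inhibition vs vehicle control. Strain mgt1, drawn from a panel altered in DNA damage repair or cell cycle control.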
# [5] = NCI Yeast Anticancer Drug Screen. Data for the rad50 strain (AID 155);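 also: 0% = growth of vehicle-only cultures of the same strain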; settings: S. cerevisiae rad50 strain growth inhibition, stronger effect = higher value
# Method in brief: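 Genetically altered yeast (DNA repair pathway); compound treatment; growth inhibition vs vehicle ctrl.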
# [6] = NCI Yeast Anticancer Drug Screen. Data for the mec2-1 strain (AID 157); settings: S. cerevisiae mec2-1 strain, stronger effect = higher value
# Method in brief: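 Cells of the genetically defined mec2-1 yeast strain are incubated with test compound. Inhibition of growth is calculated against vehicle-treated controls.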
# [7] = NCI Yeast Anticancer Drug Screen. Data for the rad14 strain (AID 159);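 also: 0% = growth of vehicle-treated control cultures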; settings: S. cerevisiae rad14 strain growth inhibition, stronger effect = higher value
# Method in brief: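 Test compounds were applied to a repair-deficient yeast strain. Its growth was then compared with that of cultures given vehicle alone, and inhibition was expressed relative to those controls.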
# [8] = NCI Yeast Anticancer Drug Screen. Data for the sgs1 mgt1 strain (AID 161);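 also: 0% = growth of cultures given vehicle only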; settings: S. cerevisiae sgs1 mgt1 strain, stronger effect = higher value
# Method in brief: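 Mutant yeast exposed to compound; growth scored against vehicle-only wells.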
# [9] = NCI Yeast Anticancer Drug Screen. Data for the cln2 rad14 strain (AID 165);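 also: 0% = growth equal to vehicle treated cultures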; settings: S. cerevisiae cln2 rad14 strain, stronger effect = higher value
# Method in brief: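 The screen exposed genetically defined yeast (cln2 rad14) to test compounds and scored growth inhibition relative to vehicle-treated controls.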
# [10] = NCI Yeast Anticancer Drug Screen. Data for the bub3 strain (AID 167); settings: S. cerevisiae bub3 mutant strain, stronger effect = higher value
# Method in brief: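 Yeast carrying a defined mutation is treated with each compound, and growth is compared with that of vehicle-exposed cells to give inhibition.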
# [11] = NCI Yeast Anticancer Drug Screen. Data for the wt2 strain (AID 169);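 also: 0% = growth of vehicle-treated yeast cultures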; settings: S. cerevisiae wt2 strain growth inhibition, stronger effect = higher value
# Method in brief: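 Steps: yeast strain treated with compound; growth recorded; inhibition calculated relative to cultures given vehicle alone.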
# [12] = NCI Yeast Anticancer Drug Screen. Data for the mlh1 strain (AID 171);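 also: 0% = growth of vehicle-treated control cultures of the same strain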; settings: S. cerevisiae mlh1 strain growth inhibition, stronger effect = higher value
# Method in brief: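 Yeast screen: mutant strain plus compound, growth scored against vehicle control wells.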
# [13] = NCI Yeast Anticancer Drug Screen. Data for the sgs1 strain (AID 173);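 also: 0% = growth of vehicle-only control cultures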; settings: S. cerevisiae sgs1 mutant, stronger effect = higher value
# Method in brief: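 Inhibition of yeast growth served as the measure. The mutant strain was treated with each compound, and growth was normalised to cultures receiving vehicle alone.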
# [14] = NCI Yeast Anticancer Drug Screen. Data for the mlh1 rad18 strain (AID 175); settings: S. cerevisiae mlh1 rad18 strain growth inhibition, stronger effect = higher value
# Method in brief: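 Compound-treated yeast growth, normalised to vehicle controls. Strain bears defined DNA repair mutations.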
# [15] = NCI Yeast Anticancer Drug Screen. Data for the rad18 strain (AID 177); settings: S. cerevisiae rad18 mutant growth inhibition, stronger effect = higher value
# Method in brief: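 Inhibition values reflect reduced yeast growth compared with vehicle-treated controls, using a strain engineered with a DNA damage repair defect.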
# [16] = at 5.0 µM (retest, dose inferred, filed as 0.5)
# [17] = at 50.0 µM (retest, dose inferred, filed as 5.0)
smiles,measurement,setting,value
CCn1c(O)c(C=Nc2ccccc2)s/c1=N/Nc1nc(-c2ccccc2)cs1,growth inhibition,[1]; at 1.2 µM,12%
same,growth inhibition,[1]; at 3.7 µM,5%
same,growth inhibition,[1]; at 11.0 µM,10%
same,growth inhibition,[1]; at 33.0 µM,4%
same,growth inhibition,[1]; at 100.0 µM,20%
same,growth inhibition,[2]; at 1.2 µM,-87%
same,growth inhibition,[2]; at 3.7 µM,-1%
same,growth inhibition,[2]; at 11.0 µM,0%
same,growth inhibition,[2]; at 33.0 µM,0%
same,growth inhibition,[2]; at 100.0 µM,-3%
same,growth inhibition,[3]; at 1.2 µM,7%
same,growth inhibition,[3]; at 3.7 µM,19%
same,growth inhibition,[3]; at 11.0 µM,32%
same,growth inhibition,[3]; at 33.0 µM,54%
same,growth inhibition,[3]; at 100.0 µM,74% (active)
same,growth inhibition,[4]; at 1.2 µM,0%
same,growth inhibition,[4]; at 3.7 µM,10%
same,growth inhibition,[4]; at 11.0 µM,18%
same,growth inhibition,[4]; at 33.0 µM,21%
same,growth inhibition,[4]; at 100.0 µM,24%
same,growth inhibition,[5]; at 1.2 µM,-2%
same,growth inhibition,[5]; at 3.7 µM,6%
same,growth inhibition,[5]; [16],-12%
same,growth inhibition,[5]; at 11.0 µM,14%
same,growth inhibition,[5]; at 33.0 µM,15%
same,growth inhibition,[5]; [17],12%
same,growth inhibition,[5]; at 50.0 µM,41.7%
same,growth inhibition,[5]; at 100.0 µM,11%
same,growth inhibition,[6]; at 1.2 µM,-6%
same,growth inhibition,[6]; at 3.7 µM,-1%
same,growth inhibition,[6]; [16],-25%
same,growth inhibition,[6]; at 11.0 µM,-1%
same,growth inhibition,[6]; at 33.0 µM,-1%
same,growth inhibition,[6]; [17],11%
same,growth inhibition,[6]; at 50.0 µM,23.8%
same,growth inhibition,[6]; at 100.0 µM,2%
same,growth inhibition,[7]; at 1.2 µM,0%
same,growth inhibition,[7]; at 3.7 µM,6%
same,growth inhibition,[7]; at 11.0 µM,9%
same,growth inhibition,[7]; at 33.0 µM,7%
same,growth inhibition,[7]; at 100.0 µM,1%
same,growth inhibition,[8]; [16],-7%
same,growth inhibition,[8]; [17],27%
same,growth inhibition,[8]; at 50.0 µM,43.5%
same,growth inhibition,[9]; [16],-1%
same,growth inhibition,[9]; [17],15%
same,growth inhibition,[9]; at 50.0 µM,25.3%
same,growth inhibition,[10]; at 1.2 µM,-5%
same,growth inhibition,[10]; at 3.7 µM,-3%
same,growth inhibition,[10]; [16],-14%
same,growth inhibition,[10]; at 11.0 µM,-4%
same,growth inhibition,[10]; at 33.0 µM,12%
same,growth inhibition,[10]; [17],74% (active)
same,growth inhibition,[10]; at 50.0 µM,75.5% (active)
same,growth inhibition,[10]; at 100.0 µM,50%
same,growth inhibition,[11]; at 1.2 µM,-3%
same,growth inhibition,[11]; at 3.7 µM,-2%
same,growth inhibition,[11]; at 11.0 µM,-1%
same,growth inhibition,[11]; at 33.0 µM,2%
same,growth inhibition,[11]; at 100.0 µM,11%
same,growth inhibition,[12]; at 1.2 µM,-2%
same,growth inhibition,[12]; at 3.7 µM,3%
same,growth inhibition,[12]; at 11.0 µM,3%
same,growth inhibition,[12]; at 33.0 µM,4%
same,growth inhibition,[12]; at 100.0 µM,12%
same,growth inhibition,[13]; at 1.2 µM,-10%
same,growth inhibition,[13]; at 3.7 µM,7%
same,growth inhibition,[13]; at 11.0 µM,13%
same,growth inhibition,[13]; at 33.0 µM,22%
same,growth inhibition,[13]; at 100.0 µM,36%
same,growth inhibition,[14]; [16],-10%
same,growth inhibition,[14]; [17],25%
same,growth inhibition,[14]; at 50.0 µM,61.8%
same,growth inhibition,[15]; at 1.2 µM,-3%
same,growth inhibition,[15]; at 3.7 µM,-3%
same,growth inhibition,[15]; at 11.0 µM,-5%
same,growth inhibition,[15]; at 33.0 µM,9%
same,growth inhibition,[15]; at 100.0 µM,-12%
CCCCOP(=O)(CCCP(=O)(OCCCC)OCCCC)OCCCC,growth inhibition,[1]; at 1.2 µM,0%
same,growth inhibition,[1]; at 3.7 µM,0%
same,growth inhibition,[1]; at 11.0 µM,3%
same,growth inhibition,[1]; at 33.0 µM,4%
same,growth inhibition,[1]; at 100.0 µM,97% (active)
same,growth inhibition,[2]; at 1.2 µM,-3%
same,growth inhibition,[2]; at 3.7 µM,0%
same,growth inhibition,[2]; at 11.0 µM,0%
same,growth inhibition,[2]; at 33.0 µM,5%
same,growth inhibition,[2]; at 100.0 µM,94% (active)
same,growth inhibition,[3]; at 1.2 µM,-4%
same,growth inhibition,[3]; at 3.7 µM,-4%
same,growth inhibition,[3]; at 11.0 µM,-3%
same,growth inhibition,[3]; at 33.0 µM,-3%
same,growth inhibition,[3]; at 100.0 µM,-2%
same,growth inhibition,[4]; at 1.2 µM,-3%
same,growth inhibition,[4]; at 3.7 µM,-3%
same,growth inhibition,[4]; at 11.0 µM,-1%
same,growth inhibition,[4]; at 33.0 µM,10%
same,growth inhibition,[4]; at 100.0 µM,42%
same,growth inhibition,[5]; at 1.2 µM,-1%
same,growth inhibition,[5]; at 3.7 µM,1%
same,growth inhibition,[5]; [16],7%
same,growth inhibition,[5]; at 11.0 µM,1%
same,growth inhibition,[5]; at 33.0 µM,7%
same,growth inhibition,[5]; [17],66%
same,growth inhibition,[5]; at 50.0 µM,2.05%
same,growth inhibition,[5]; at 100.0 µM,97% (active)
same,growth inhibition,[6]; at 1.2 µM,-6%
same,growth inhibition,[6]; at 3.7 µM,-3%
